According to PubChem BioAssay (NCATS):
Inconclusive results are not listed. Values without a mark were called inactive. The source made the active and inactive calls. Calls follow the shape of the dose curve; as a rule, active = well fitted inhibition curve with a large enough effect; inconclusive = small, poorly fitted or top-dose-only effect; inactive = flat fitted curve, though single readings scatter.
% is scaled to controls: 0 for no effect and ±100 for the full control effect; potency is read from the fitted curve at half-maximal effect.

The molecules below were run on HaCat (assay: Cytotoxic Profiling of Annotated Libraries Using Quantitative High-Throughput Screening (AID 1296008; also: nearly all actives have a fitted effect of over 60% in size)). Conditions: Five cell lines viability, CellTiter-Glo ATP luminescence, 48-72 h; max response: hits give low values.
Procedure, shortened: (§1)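 Cytotoxicity was measured as CellTiter-Glo ATP luminescence, read after 10 min at room temperature. Compound treatment of the cells lasted 48 or 72 hr at 37 degrees Celsius in a qHTS format.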
`Cc1ccc(=O)n(-c2ccccc2)c1` was tested, and the max response was 3.39%.
`Cc1nc2c([nH]1)c(=O)n(C)c(=O)n2Cc1ccco1` was tested, and the outcome was “inactive”.
Molecule `CC(=O)Nc1nnc(S(N)(=O)=O)s1` has a max response of 4.4%.
Molecule `CCN(CC)CCNC(=O)c1cc(S(C)(=O)=O)ccc1OC` has a max response of -0.825%.
For `NC(=O)N1c2ccccc2C=Cc2ccccc21`, the max response was -8.83%.
Work on `O=C(O)CCCCCCCC(=O)O` yielded a max response of 2.4%.
`NC(=O)c1cn(Cc2c(F)cccc2F)nn1` was tested, and the max response was 0.796%.
`COC(=O)[C@@H](N)Cc1ccc(O)c(O)c1` was tested, and the max response was 3.62%.
With `O=C(O)CN(CCOCCOCCN(CC(=O)O)CC(=O)O)CC(=O)O` the max response was 4.17%.
For `CC1=C(C)C(=O)C(CCCCC#CCCCC#CCO)=C(C)C1=O`, the max response was -15.6%.
`CCCCNc1ccc(C(=O)OCCN(C)C)cc1` was tested, and the max response was -3.56%.
`CN1C[C@H](C(=O)N[C@]2(C)O[C@@]3(O)[C@@H]4CCCN4C(=O)[C@H](Cc4ccccc4)N3C2=O)C[C@@H]2c3cccc4[nH]cc(c34)C[C@H]21` gave a max response of -5.88%.
With `CCN(Cc1ccncc1)C(=O)C(CO)c1ccccc1` (configuration not stated) the outcome was “inactive”.
In the case of `CCOC(=O)c1cnc2c(cnn2CC)c1NN=C(C)C`, the max response is reported as -11.8%.
For `CC(C)[N+](C)(CCOC(=O)C1c2ccccc2Oc2ccccc21)C(C)C`, the max response was -8.6%.
`Cc1ccc(/C(=C\CN2CCCC2)c2ccccn2)cc1` gave a max response of -3.07%.
For `O=C1CC2(CCCC2)CC(=O)N1CCCCN1CCN(c2ncccn2)CC1`, the outcome was “inactive”.
For `CCN(CC)CC(=O)Nc1c(C)cccc1C`, the max response was -2.67%.
For `CC(=O)[C@]1(O)Cc2c(O)c3c(c(O)c2[C@@H](O[C@H]2C[C@H](N)[C@H](O)[C@H](C)O2)C1)C(=O)c1ccccc1C3=O`, the Potency was 0.0596 µM (active).
In the case of `C[n+]1cc2c3c(ccc2c2ccc4cc5c(cc4c21)OCO5)OCO3`, the Potency is reported as 2.59 µM (active).
With `CN(C)C/C=C(/c1ccc(Br)cc1)c1cccnc1` the outcome was “inactive”.
`CCn1cc(C(=O)O)c(=O)c2cc3c(cc21)OCO3` was tested, and the max response was -9.91%.
In the case of `Nc1ncn([C@@H]2O[C@H](CO)[C@@H](O)[C@H]2O)c(=O)n1`, the max response is reported as -18.5%.
`CCCCCN(CCCCC)C(=O)C(CCC(=O)O)NC(=O)c1ccc(Cl)c(Cl)c1` (configuration not stated) was tested, and the outcome was “inactive”.
For `NC(N)=NC(=O)Cc1c(Cl)cccc1Cl`, the max response was -14.8%.
`CCN(CC)CCNC(=O)c1ccc(NC(C)=O)cc1` was tested, and the max response was 0.497%.
In the case of `O=C(O)CN(CCN(CC(=O)O)CC(=O)O)CCN(CC(=O)O)CC(=O)O`, the max response is reported as -15.5%.
In the case of `COc1cc(C(=O)OCCCN2CCCN(CCCOC(=O)c3cc(OC)c(OC)c(OC)c3)CC2)cc(OC)c1OC`, the max response is reported as 3.13%.
For `CC(C)NNC(=O)c1ccncc1`, the outcome was “inactive”.
`CC(=O)Oc1cc(C(C)C)c(OCCN(C)C)cc1C` showed a max response of 3.27%.
Molecule `CC(C)(C)NCC(O)c1cc(O)cc(O)c1` (configuration not stated) has a max response of 4.23%.
In the case of `NC(=O)c1ncn([C@@H]2O[C@H](CO)[C@@H](O)[C@H]2O)c1O`, the outcome is reported as “inactive”.

Each molecule was assayed on KB-3-1 in the same assay as above. Conditions: Five cell lines viability, CellTiter-Glo ATP luminescence, 48-72 h; max response: hits give low values.
Procedure, shortened: as §1
In the case of `Cc1ccc(=O)n(-c2ccccc2)c1`, the max response is reported as 4.11%.
`CC(=O)Nc1nnc(S(N)(=O)=O)s1` was tested, and the max response was 1.55%.
In the case of `NC(=O)c1cn(Cc2c(F)cccc2F)nn1`, the max response is reported as -1.38%.
In the case of `O=C(O)CN(CCOCCOCCN(CC(=O)O)CC(=O)O)CC(=O)O`, the max response is reported as 5.76%.
`CC1=C(C)C(=O)C(CCCCC#CCCCC#CCO)=C(C)C1=O` gave a max response of -7.44%.
In the case of `O=C(O)CP(=O)(O)O`, the max response is reported as 0.355%.
For `CN1C[C@H](C(=O)N[C@]2(C)O[C@@]3(O)[C@@H]4CCCN4C(=O)[C@H](Cc4ccccc4)N3C2=O)C[C@@H]2c3cccc4[nH]cc(c34)C[C@H]21`, the max response was 0.239%.
For `CC(=O)[C@]1(O)Cc2c(O)c3c(c(O)c2[C@@H](O[C@H]2C[C@H](N)[C@H](O)[C@H](C)O2)C1)C(=O)c1ccccc1C3=O`, the Potency was 4.61 µM (active).
`C[n+]1cc2c3c(ccc2c2ccc4cc5c(cc4c21)OCO5)OCO3` showed a max response of -95.7%.
`CCn1cc(C(=O)O)c(=O)c2cc3c(cc21)OCO3` was tested, and the max response was -12.7%.
In the case of `NC(N)=NC(=O)Cc1c(Cl)cccc1Cl`, the max response is reported as 6.63%.
`CCN(CC)CCNC(=O)c1ccc(NC(C)=O)cc1` gave a max response of 1.57%.
For `COc1cc(C(=O)OCCCN2CCCN(CCCOC(=O)c3cc(OC)c(OC)c(OC)c3)CC2)cc(OC)c1OC`, the max response was -1.09%.
In the case of `C[C@@H](O)[C@H]1C(=O)N2C(C(=O)O)=C(SCCN=CN)C[C@H]12`, the max response is reported as -8.98%.
`C[N+](C)(C)CCOC(N)=O` showed a max response of 27.4%.
With `COC(=O)C1=C(C)NC(C)=C(C(=O)OCCN(C)Cc2ccccc2)C1c1cccc([N+](=O)[O-])c1` (configuration not stated) the max response was -10.4%.

What follows are molecules tested on NIH3T3 in the same assay as above. Conditions: Five cell lines viability, CellTiter-Glo ATP luminescence, 48-72 h; max response: hits give low values.
Procedure, shortened: as §1
`Cc1ccc(=O)n(-c2ccccc2)c1` was tested, and the max response was -3.29%.
`Cc1nc2c([nH]1)c(=O)n(C)c(=O)n2Cc1ccco1` gave a max response of -4.53%.
With `CC(=O)Nc1nnc(S(N)(=O)=O)s1` the outcome was “inactive”.
`CCN(CC)CCNC(=O)c1cc(S(C)(=O)=O)ccc1OC` was tested, and the max response was -1.98%.
Molecule `NC(=O)N1c2ccccc2C=Cc2ccccc21` has a max response of 2.27%.
With `O=C(O)CCCCCCCC(=O)O` the outcome was “inactive”.
`NC(=O)c1cn(Cc2c(F)cccc2F)nn1` was tested, and the max response was -0.364%.
In the case of `COC(=O)[C@@H](N)Cc1ccc(O)c(O)c1`, the max response is reported as -6.82%.
In the case of `O=C(O)CN(CCOCCOCCN(CC(=O)O)CC(=O)O)CC(=O)O`, the max response is reported as -0.882%.
For `CC1=C(C)C(=O)C(CCCCC#CCCCC#CCO)=C(C)C1=O`, the max response was -8.8%.
In the case of `CCCCNc1ccc(C(=O)OCCN(C)C)cc1`, the outcome is reported as “inactive”.
In the case of `O=C(O)CP(=O)(O)O`, the outcome is reported as “inactive”.
In the case of `CCN(Cc1ccncc1)C(=O)C(CO)c1ccccc1` (configuration not stated), the max response is reported as -10.9%.
With `CCOC(=O)c1cnc2c(cnn2CC)c1NN=C(C)C` the max response was -3.28%.
For `CC(C)[N+](C)(CCOC(=O)C1c2ccccc2Oc2ccccc21)C(C)C`, the outcome was “inactive”.
Work on `Cc1ccc(/C(=C\CN2CCCC2)c2ccccn2)cc1` yielded a max response of 1.95%.
Work on `O=C1CC2(CCCC2)CC(=O)N1CCCCN1CCN(c2ncccn2)CC1` yielded a max response of -6.17%.
With `CCN(CC)CC(=O)Nc1c(C)cccc1C` the outcome was “inactive”.
For `CC(=O)[C@]1(O)Cc2c(O)c3c(c(O)c2[C@@H](O[C@H]2C[C@H](N)[C@H](O)[C@H](C)O2)C1)C(=O)c1ccccc1C3=O`, the Potency was 0.0841 µM (active).
In the case of `C[n+]1cc2c3c(ccc2c2ccc4cc5c(cc4c21)OCO5)OCO3`, the Potency is reported as 4.61 µM (active).
With `CN(C)C/C=C(/c1ccc(Br)cc1)c1cccnc1` the outcome was “inactive”.
Work on `CCn1cc(C(=O)O)c(=O)c2cc3c(cc21)OCO3` yielded a max response of -23.3%.
For `Nc1ncn([C@@H]2O[C@H](CO)[C@@H](O)[C@H]2O)c(=O)n1`, the max response was -10.9%.
`CCCCCN(CCCCC)C(=O)C(CCC(=O)O)NC(=O)c1ccc(Cl)c(Cl)c1` (configuration not stated) gave a max response of -0.48%.
With `NC(N)=NC(=O)Cc1c(Cl)cccc1Cl` the max response was 3.43%.
`CCN(CC)CCNC(=O)c1ccc(NC(C)=O)cc1` was tested, and the max response was -3.76%.
For `COc1cc(C(=O)OCCCN2CCCN(CCCOC(=O)c3cc(OC)c(OC)c(OC)c3)CC2)cc(OC)c1OC`, the max response was -3.19%.
With `C[C@@H](O)[C@H]1C(=O)N2C(C(=O)O)=C(SCCN=CN)C[C@H]12` the max response was -19.7%.
For `CC(C)NNC(=O)c1ccncc1`, the outcome was “inactive”.
For `CC(=O)Oc1cc(C(C)C)c(OCCN(C)C)cc1C`, the outcome was “inactive”.
With `C[N+](C)(C)CCOC(N)=O` the max response was -0.0921%.
With `CC(C)(C)NCC(O)c1cc(O)cc(O)c1` (configuration not stated) the max response was 3.49%.
`COC(=O)C1=C(C)NC(C)=C(C(=O)OCCN(C)Cc2ccccc2)C1c1cccc([N+](=O)[O-])c1` (configuration not stated) was tested, and the Potency was 26.6 µM (active).
In the case of `NC(=O)c1ncn([C@@H]2O[C@H](CO)[C@@H](O)[C@H]2O)c1O`, the max response is reported as -1.25%.
